The campaign covered roughly 5,500 compounds. About 2,000 (36%) were called active. Roughly 18% stayed inconclusive and do not appear here. No stated cut-off is given here; in the data, active means normalized growth mostly below about 0.91 (no sharp cut-off); inconclusive means no clear call, values can overlap the other calls; inactive means mostly above about 0.92. The list shows a part of the results.
Test: chemical genetic growth profiling, strain panel (AID 1159580);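 further: tested at 20 µM; growth read once vehicle control cultures reached saturation at 30 °C; 1 = growth at the plate median or of vehicle wells; lower values mean less growth of the strain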
Details: S. cerevisiae deletion strains, growth OD

Measured: normalized growth

O=C(Cc1cccs1)NC1C(=O)N2C(C(=O)[O-])=C(C[n+]3ccccc3)CSC12 (stereo unspecified)
inactive: locus YAL013W, strain DEP1, hits give low values 1.01 | locus YAL021C, strain ccr4, hits give low values 0.966 | locus YAL026C, strain drs2, hits give low values 0.989 | locus YAL030W, strain snc1, hits give low values 0.994 | locus YBL061C, strain skt5, hits give low values 0.995 | locus YBR009C, strain hhf1, hits give low values 0.981 | locus YBR021W, strain FUR4, hits give low values 1 | locus YBR023C, strain chs3, hits give low values 0.993 | locus YBR171W, strain sec66, hits give low values 0.975 | locus YBR229C, strain ROT2, hits give low values 0.99 | locus YBR231C, strain swc5, hits give low values 0.985 | locus YBR279W, strain paf1, hits give low values 0.996 | locus YCL011C, strain gbp2, hits give low values 0.997 | locus YCL016C, strain dcc1, hits give low values 0.991 | locus YCL029C, strain bik1, hits give low values 1 | locus YCL069W, strain vba3, hits give low values 0.991 | locus YCR088W, strain abp1, hits give low values 0.982 | locus YDL005C, strain med2, hits give low values 0.968 | locus YDL035C, strain GPR1, hits give low values 0.998 | locus YDL040C, strain nat1, hits give low values 0.983 | locus YDL074C, strain BRE1, hits give low values 1.01 | locus YDL101C, strain DUN1, hits give low values 1.02 | locus YDL134C, strain PPH21, hits give low values 1 | locus YDL185W, strain tfp1, hits give low values 0.991 | locus YDL192W, strain arf1, hits give low values 0.992 | locus YDR001C, strain nth1, hits give low values 0.996 | locus YDR069C, strain doa4, hits give low values 0.964 | locus YDR101C, strain arx1, hits give low values 1.01 | locus YDR137W, strain rgp1, hits give low values 0.988 | locus YDR159W, strain sac3, hits give low values 0.962 | locus YDR162C, strain NBP2, hits give low values 1.01 | locus YDR195W, strain ref2 1.01 | locus YDR297W, strain sur2, hits give low values 0.989 | locus YDR318W, strain mcm21, hits give low values 0.998 | locus YDR334W, strain swr1, hits give low values 0.993 | locus YDR335W, strain msn5, hits give low values 0.996 | locus YDR388W, hits give low values 0.99 | locus YDR392W, strain spt3, hits give low values 0.994 | locus YDR502C, strain sam2, hits give low values 0.985 | locus YEL003W, strain gim4, hits give low values 0.969 | locus YEL037C, strain rad23, hits give low values 1 | locus YEL061C, strain CIN8 (second series), hits give low values 1 | locus YEL061C, strain CIN8, hits give low values 1.01 | locus YER015W, strain faa2, hits give low values 0.983 | locus YER016W, strain bim1, hits give low values 0.983 | locus YER110C, hits give low values 0.992 | locus YER111C, strain swi4, hits give low values 0.96 | locus YER155C, strain BEM2 (second series), hits give low values 0.987 | locus YER155C, strain BEM2, hits give low values 1 | locus YER167W, strain BCK2, hits give low values 0.991 | locus YFR010W, strain ubp6, hits give low values 0.986 | locus YGL078C, strain dbp3, hits give low values 0.99 | locus YGL086W, strain mad1, hits give low values 0.999 | locus YGL167C, strain pmr1, hits give low values 0.985 | locus YGL173C, strain kem1, hits give low values 0.982 | locus YGL227W, strain vid30, hits give low values 0.979 | locus YGL240W, strain doc1, hits give low values 0.956 | locus YGL248W, strain PDE1, hits give low values 1.02 | locus YGL253W, strain hxk2, hits give low values 0.999 | locus YGR135W, strain pre9, hits give low values 0.978 | locus YGR252W, strain gcn5, hits give low values 0.941 | locus YHR013C, strain ard1, hits give low values 0.981 | locus YHR027C, strain rpn1, hits give low values 0.991 | locus YHR030C, strain SLT2, hits give low values 1.01 | locus YHR079C, strain IRE1 (second series), hits give low values 0.996 | locus YHR094C, strain hxt1, hits give low values 0.998 | locus YHR129C, strain ARP1, hits give low values 1.01 | locus YHR142W, strain chs7, hits give low values 0.963 | locus YHR200W, strain rpn10, hits give low values 0.994 | locus YIL066C, strain RNR3, hits give low values 1.02 | locus YIL073C, strain SPO22, hits give low values 1.09 | locus YIL125W, strain kgd1, hits give low values 0.999 | locus YIR030C, strain dcg1, hits give low values 1.01 | locus YJL092W, strain hpr5, hits give low values 0.986 | locus YJL095W, strain BCK1 (second series), hits give low values 0.961 | locus YJL095W, strain BCK1, hits give low values 1.03 | locus YJL115W, strain asf1, hits give low values 0.981 | locus YJL129C, strain trk1, hits give low values 0.99 | locus YJL134W, strain LCB3, hits give low values 1 | locus YJL154C, strain vps35, hits give low values 0.983 | locus YJL164C, strain tpk1, hits give low values 0.985 | locus YJL166W, strain qcr8, hits give low values 0.979 | locus YJL168C, strain set2, hits give low values 0.994 | locus YJL187C, strain SWE1 (second series), hits give low values 1.01 | locus YJL187C, strain SWE1, hits give low values 0.978 | locus YJR043C, strain POL32, hits give low values 1.01

From PubChem BioAssay AID1159580 (chemical genetic matrix, 2015)
